# Assay results as given in PubChem BioAssay AID1159580 (chemical genetic matrix, 2015).
# Out of some 5,500 compounds screened, about 2,000 (36%) were called active. Not shown: some 18% with an inconclusive outcome. The list shows a part of the results. Unmarked numbers belong to inactive results. Rule as the data show it: active = normalized growth mostly below about 0.91 (no sharp cut-off); inconclusive = no clear call, values can overlap the other calls; inactive = mostly above about 0.92.
# Assay: chemical genetic growth profiling, strain panel (AID 1159580);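 also: tested at 20 µM; growth read once vehicle control cultures reached saturation at 30 °C; 1 = growth at the plate median or of vehicle wells; lower values mean less growth of the strain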
# Conditions: S. cerevisiae deletion strains, growth OD
# [1] = locus YAL013W, strain DEP1, stronger effect = lower value
# [2] = locus YAL040C, strain CLN3, stronger effect = lower value
# [3] = locus YDR363W, strain ESC2, stronger effect = lower value
# [4] = locus YER002W, strain NOP16, stronger effect = lower value
# [5] = locus YGR078C, strain PAC10, stronger effect = lower value
# [6] = locus YJR075W, strain HOC1, stronger effect = lower value
# [7] = locus YNL175C, strain NOP13, stronger effect = lower value
# [8] = locus YNL197C, strain WHI3, stronger effect = lower value
# [9] = locus YNL224C, strain SQS1, stronger effect = lower value
# [10] = locus YNL322C, strain KRE1, stronger effect = lower value
# [11] = locus YOR083W, strain WHI5 (second series), stronger effect = lower value
# [12] = locus YPL055C, strain LGE1, stronger effect = lower value
smiles,measurement,setting,value
S=C(S)N1CCCC1,normalized growth,[1],0.676 (active)
same,normalized growth,[2],1
same,normalized growth,"locus YDR150W, strain NUM1, stronger effect = lower value",0.634 (active)
same,normalized growth,[3],0.804 (active)
same,normalized growth,[4],0.992
same,normalized growth,[5],0.977
same,normalized growth,[6],0.52 (active)
same,normalized growth,[7],0.98
same,normalized growth,[8],0.409 (active)
same,normalized growth,[9],0.966
same,normalized growth,[10],0.916
same,normalized growth,[11],0.175 (active)
same,normalized growth,[12],0.454 (active)
same,normalized growth,"locus YPL241C, strain CIN2, stronger effect = lower value",0.943 (active)
Fc1ccc(Nc2nc(-c3ccc(F)c(F)c3)cs2)c(F)c1,normalized growth,"locus YAR019C, strain CDC15, stronger effect = lower value",0.14 (active)
same,normalized growth,"locus YBL105C, strain PKC1, stronger effect = lower value",0.104 (active)
same,normalized growth,"locus YBR135W, strain CKS1, stronger effect = lower value",0.0961 (active)
same,normalized growth,"locus YBR136W, strain MEC1, stronger effect = lower value",0.0962 (active)
same,normalized growth,"locus YBR160W, strain CDC28, stronger effect = lower value",0.12 (active)
same,normalized growth,"locus YDL017W, strain CDC7, stronger effect = lower value",0.128 (active)
same,normalized growth,"locus YDL028C, strain MPS1, stronger effect = lower value",0.104 (active)
same,normalized growth,"locus YDL101C, strain DUN1, stronger effect = lower value",0.282 (active)
same,normalized growth,"locus YDL108W, strain KIN28, stronger effect = lower value",0.132 (active)
same,normalized growth,"locus YDL132W, strain cdc53, stronger effect = lower value",0.0939 (active)
same,normalized growth,"locus YDL214C, strain PRR2, stronger effect = lower value",0.182 (active)
same,normalized growth,"locus YDR052C, strain DBF4, stronger effect = lower value",0.181 (active)
same,normalized growth,"locus YDR054C, strain cdc34, stronger effect = lower value",0.094 (active)
same,normalized growth,"locus YDR226W, strain ADK1, stronger effect = lower value",0.107 (active)
same,normalized growth,"locus YDR477W, strain SNF1, stronger effect = lower value",0.102 (active)
same,normalized growth,"locus YER123W, strain YCK3, stronger effect = lower value",0.173 (active)
same,normalized growth,"locus YER133W, strain GLC7, stronger effect = lower value",0.17 (active)
same,normalized growth,"locus YFL009W, strain cdc4, stronger effect = lower value",0.0952 (active)
same,normalized growth,"locus YFL029C, strain CAK1, stronger effect = lower value",0.0895 (active)
same,normalized growth,"locus YFR003C, strain YPI1, stronger effect = lower value",0.105 (active)
same,normalized growth,"locus YFR019W, strain FAB1, stronger effect = lower value",0.102 (active)
same,normalized growth,"locus YFR028C, strain CDC14, stronger effect = lower value",0.0972 (active)
same,normalized growth,"locus YGR040W, strain KSS1, stronger effect = lower value",0.102 (active)
same,normalized growth,"locus YGR052W, strain FMP48, stronger effect = lower value",0.144 (active)
same,normalized growth,"locus YGR092W, strain DBF2, stronger effect = lower value",0.11 (active)
same,normalized growth,"locus YHR030C, strain SLT2, stronger effect = lower value",0.141 (active)
same,normalized growth,"locus YHR079C, strain IRE1, stronger effect = lower value",0.158 (active)
same,normalized growth,"locus YHR082C, strain KSP1, stronger effect = lower value",0.155 (active)
same,normalized growth,"locus YHR205W, strain SCH9, stronger effect = lower value",0.000718 (active)
same,normalized growth,"locus YIL147C, strain SLN1, stronger effect = lower value",0.133 (active)
same,normalized growth,"locus YJL095W, strain BCK1, stronger effect = lower value",0.133 (active)
same,normalized growth,"locus YJL128C, strain PBS2, stronger effect = lower value",0.0972 (active)
same,normalized growth,"locus YJL157C, strain FAR1, stronger effect = lower value",0.199 (active)
same,normalized growth,"locus YJR016C, strain ILV3, stronger effect = lower value",0.0878 (active)
same,normalized growth,"locus YJR066W, strain TOR1 (second series), stronger effect = lower value",0.0987 (active)
same,normalized growth,"locus YJR066W, strain TOR1, stronger effect = lower value",0.111 (active)
same,normalized growth,"locus YKL048C, strain ELM1, stronger effect = lower value",0.145 (active)
same,normalized growth,"locus YKL067W, strain YNK1, stronger effect = lower value",0.182 (active)
same,normalized growth,"locus YKL101W, strain HSL1, stronger effect = lower value",0.132 (active)
same,normalized growth,"locus YKL193C, strain SDS22, stronger effect = lower value",0.0966 (active)
same,normalized growth,"locus YKL203C, strain TOR2, stronger effect = lower value",0.104 (active)
same,normalized growth,"locus YLR113W, strain HOG1, stronger effect = lower value",0.189 (active)
same,normalized growth,"locus YLR133W, strain CKI1, stronger effect = lower value",0.0955 (active)
same,normalized growth,"locus YLR403W, strain SFP1, stronger effect = lower value",0.0012 (active)
same,normalized growth,"locus YML070W, strain DAK1, stronger effect = lower value",0.113 (active)
same,normalized growth,"locus YMR001C, strain CDC5, stronger effect = lower value",0.0929 (active)
same,normalized growth,"locus YMR205C, strain PFK2 (second series), stronger effect = lower value",0.0941 (active)
same,normalized growth,"locus YMR277W, strain FCP1, stronger effect = lower value",0.0934 (active)
same,normalized growth,"locus YNL006W, strain LST8, stronger effect = lower value",0.106 (active)
same,normalized growth,"locus YNL020C, strain ARK1, stronger effect = lower value",0.107 (active)
same,normalized growth,"locus YNL161W, strain CBK1, stronger effect = lower value",0.475 (active)
same,normalized growth,"locus YNL183C, strain NPR1, stronger effect = lower value",0.155 (active)
same,normalized growth,"locus YNL207W, strain RIO2, stronger effect = lower value",0.114 (active)
same,normalized growth,"locus YNL222W, strain SSU72, stronger effect = lower value",0.101 (active)
same,normalized growth,"locus YNL307C, strain MCK1 (second series), stronger effect = lower value",0.117 (active)
same,normalized growth,"locus YOL078W, strain AVO1, stronger effect = lower value",0.092 (active)
same,normalized growth,"locus YOL136C, strain PFK27, stronger effect = lower value",0.197 (active)
same,normalized growth,"locus YOR061W, strain CKA2, stronger effect = lower value",0.102 (active)
same,normalized growth,"locus YOR119C, strain RIO1, stronger effect = lower value",0.107 (active)
same,normalized growth,"locus YOR231W, strain MKK1, stronger effect = lower value",0.169 (active)
same,normalized growth,"locus YOR329C, strain SCD5, stronger effect = lower value",0.117 (active)
same,normalized growth,"locus YPL031C, strain PHO85, stronger effect = lower value",0.114 (active)
same,normalized growth,"locus YPL153C, strain RAD53, stronger effect = lower value",0.116 (active)
same,normalized growth,"locus YPL204W, strain HRR25, stronger effect = lower value",0.104 (active)
same,normalized growth,"locus YPL209C, strain IPL1, stronger effect = lower value",0.0912 (active)
same,normalized growth,"locus YPL256C, strain CLN2, stronger effect = lower value",0.179 (active)
same,normalized growth,"locus YPR025C, strain CCL1, stronger effect = lower value",0.0957 (active)
same,normalized growth,"locus YPR106W, strain ISR1, stronger effect = lower value",0.099 (active)
same,normalized growth,"locus YPR111W, strain DBF20, stronger effect = lower value",0.101 (active)
same,normalized growth,"strain NNK1, stronger effect = lower value",0.114 (active)
same,normalized growth,"strain TSCII, stronger effect = lower value",0.106 (active)
N[C@@H](CCCC(=O)O)C(=O)O,normalized growth,[1],1.01
same,normalized growth,[2],1.08
same,normalized growth,"locus YCL061C, strain MRC1 (second series), stronger effect = lower value",1.01
same,normalized growth,[3],1.02
same,normalized growth,[4],0.981
same,normalized growth,[5],1.01
same,normalized growth,[6],1.01
same,normalized growth,"locus YMR263W, strain SAP30, stronger effect = lower value",1
same,normalized growth,"locus YNL153C, strain GIM3, stronger effect = lower value",1.02
same,normalized growth,[7],1
same,normalized growth,[8],1.03
same,normalized growth,[9],0.988
same,normalized growth,[10],1.02
same,normalized growth,[11],0.993
same,normalized growth,[12],0.988
